Assay results: PubChem BioAssay (NCATS)
Records with an inconclusive call do not appear. Values without a mark were called inactive. Active and inactive are the calls of the source. Calls come from the whole dose curve; as a rule, active = well fitted cell-killing curve with a large enough effect; inconclusive = small, poorly fitted or top-dose-only effect, or effect the other way; inactive = no such curve, though single readings can be large or run the other way.
Potency is the fitted concentration of half-maximal effect.

Assay: Quantitative High-Throughput drug screen in 47 multiple myeloma cell lines against the NCATS MIPE library collection: JJN3_DSMZ cell viability assay (AID 1918966; note: nearly all actives have a fitted effect of over 50% in size)
Settings: JJN3 myeloma cells viability, CellTiter-Glo ATP, 48 h; series mostly up to 45.8 µM; viability, % of DMSO: at the top concentration
Excerpt: PI: Beverly A. Mock Ph.D.
Laboratory of Cancer Biology and Genetics,
Center for Cancer Research, National Cancer Institute,
National Institute of Health, Bethesda, Maryland
Drug resistance and disease progression are common in multiple myeloma (MM) patients, underscoring the need for new therapeutic combinations. […] We hypothesized that effective combinations would reduce MYC expression and enhance p16 activity. […] These preclinical data identify potentially useful drug combinations for evaluation in drug-resistant MM and reveal potential mechanisms of combined drug sensitivity.
Described herein is the primary MIPE qHTS used to cherrypick compounds. Validated compounds were then further tested for potential synergistic activiy.
[1] Peat TJ, Gaikwad SM, Dubois W, Gyabaah-Kessie N, Zhang S, Gorjifard S, Phyo Z, Andres M, Hughitt VK, Simpson RM, Miller MA, Girvin AT, Taylor A, Williams D, D'Antonio N, Zhang Y, Rajagopalan A, Flietner E, Wilson K, Zhang X, Shinn P, Klumpp-Thomas C, McKnight C, Itkin Z, Chen L, Kazandijian D, Zhang J, Michalowski AM, Simmons JK, Keats J, Thomas CJ, Mock BA. Drug combinations identified by high-throughput screening promote cell cycle transition and upregulate Smad pathways in myeloma. Cancer Lett. 2023 Aug 1;568:216284. doi: 10.1016/j.canlet.2023.216284. Epub 2023 Jun 24. PMID: 37356470; PMCID: PMC10408729.
SEQUENCE No. (e.g., 1, 2, 3, etc.); […] (e.g., Cells, Incubation, Reagent, etc.); VALUE and DESCRIPTION.
1; Cells; 5 uL; white, solid bottom 1536-well Greiner assay plate.
2; Compounds; 23 nL; Kalypsis pin tool (Wako USA) equipped with a 1536-well pin head to transfer to the assay plates.
3; Incubation; 48 hours; 37C incubation.
4; Reagent;5uL; CellTiter Glo (Promega).
5; Detector; 425V; Luminescence; Viewlux PerkinElmer.
NOTES (numbers refer to Sequence numbers above)
1. The cell-based screening methods employed in this study were like those previously published. Briefly, the corresponding myeloma cell lines were screened in 1,536-well plates with 500 cells, 5-uL per well for inhibition of cell viability (assessed by measuring ATP levels with CellTiterGlo).
2. NCATS MIPE 4.0 library of approved and investigational drugs were added using the Kalypsis pin tool. Wells treated with DMSO only for 100% viability and media only wells for 0% viability were used as controls.
3. The assay plates were covered and incubated for 48 hours in a 37C, 5% CO2 incubator with controlled humidity.
4. After 48 hours, CellTilter-GloTM luminescent substrate mix (Promega) reagent was added to the assay plate and plates we incubated for 5 min at room temperature.
5. Signal was measured as median relative luminescence units on a ViewLux (PerkinElmer) multiplate reader.
[1] Heske CM, Davis MI, Baumgart JT, Wilson K, Gormally MV, Chen L, Zhang X, Ceribelli M, Duveau DY, Guha R, Ferrer M, Arnaldez FI, Ji J, Tran HL, Zhang Y, Mendoza A, Helman LJ, Thomas CJ. Matrix Screen Identifies Synergistic Combination of PARP Inhibitors and Nicotinamide Phosphoribosyltransferase (NAMPT) Inhibitors in Ewing Sarcoma. Clin Cancer Res. 2017 Dec 1;23(23):7301-7311. doi: 10.1158/1078-0432.CCR-17-1121. Epub 2017 Sep 12. PMID: 28899971; PMCID: PMC6636827.
For `COC(=O)N[C@H](C(=O)N1CCC[C@@H]1c1ncc(-c2ccc(-c3ccc(-c4cnc([C@@H]5CCCN5C(=O)[C@@H](NC(=O)OC)C(C)C)[nH]4)cc3)cc2)[nH]1)C(C)C`, the Potency was 23.5 µM (active). With `COc1ccc(-c2nc(N3CCOCC3)c3sc(CN(C)c4ncc(C(=O)NO)cn4)cc3n2)cn1` the Potency was 0.0019 µM (active). For `CCc1ccc(OCc2ccccc2C(=O)Nc2ccc3nc(C)cc(N)c3c2)cc1`, the Potency was 6.62 µM (active). For `Nc1ncnc2ccccc12`, the “viability, % of DMSO” value was 163%. For `O=C(NC1CCOCC1)c1ccc(-c2cc(-c3cn[nH]c3-c3ccccn3)ccn2)cc1`, the “viability, % of DMSO” value was 139%. In the case of `CCC(=O)O[C@]1(C(=O)CO)CC[C@H]2[C@@H]3CCC4=CC(=O)CC[C@]4(C)[C@@H]3CC[C@@]21C`, the “viability, % of DMSO” value is reported as 119%. For `CN(C)C1CCN(C(=O)c2ccc(NC(=O)Nc3nc(N4CCOCC4)nc(N4CCOCC4)n3)cc2)CC1`, the Potency was 0.0833 µM (active). In the case of `O=c1cc(N2CCOCC2)oc2c(-c3cccc4c3sc3ccccc34)cccc12`, the Potency is reported as 14.8 µM (active). For `COc1cc2nc(-c3ccc(N4CCN(C)CC4)cc3)nc(NCCN3CCOCC3)c2cc1OC`, the Potency was 0.0148 µM (active). In the case of `CS(=O)c1ccc(-c2nc(-c3ccc(F)cc3)c(-c3ccncc3)[nH]2)cc1` (stereo not given), the Potency is reported as 2.15 µM (active). With `OC[C@H]1O[C@@H](n2cnc3c2NC=NC[C@@H]3O)C[C@H]1O` the Potency was 23.5 µM (active). With `O=C(Nc1cccc(Br)c1)c1cccc(S(=O)(=O)N2CCCCCC2)c1` the Potency was 20.9 µM (active). For `O=c1cc(CN2CCOCC2)occ1OCCCCCSc1ccnc2cc(C(F)(F)F)ccc12`, the Potency was 7.43 µM (active). With `COc1ccc(-c2coc3cc(O)ccc3c2=O)cc1` the “viability, % of DMSO” value was 115%. With `Oc1ccc(C2CCN(c3ccnc4ccccc34)CC2)cc1O` the Potency was 16.6 µM (active). For `O=C(Nc1c(Cl)cncc1Cl)c1ccc(OC(F)F)c(OCC2CC2)c1`, the “viability, % of DMSO” value was 148%. With `CC1(C)CCC[C@@]2(C)[C@@H]1CC[C@@]1(C)OC(=O)C[C@H]21` the “viability, % of DMSO” value was 135%. For `CC(C(=O)O)c1ccc(-c2ccccc2)c(F)c1` (stereo not given), the “viability, % of DMSO” value was 122%. With `Cc1nc(N)sc1-c1ccnc(Nc2ccc(N3CCOCC3)cc2)n1` the Potency was 11.8 µM (active). In the case of `CO[C@H]1C=CC=C(C)C(=O)NC2=CC(=O)C(NCCN(C)C)=C(C[C@@H](C)C[C@H](OC)[C@@H](O)[C@@H](C)C=C(C)[C@@H]1OC(N)=O)C2=O`, the Potency is reported as 0.0296 µM (active). For `CC(C)=CC[C@@H](O)C1=CC(=O)c2c(O)ccc(O)c2C1=O`, the Potency was 0.372 µM (active). With `CCn1c(C(=O)N(C2CC2)C2CC2)cc2c3c(ncn3C)c(Nc3cc(C)n(C)n3)nc21` the Potency was 20.9 µM (active). With `O=C(Nc1ccccc1-c1cn2c(CN3CCNCC3)csc2n1)c1cnc2ccccc2n1` the Potency was 9.35 µM (active). For `COc1ccc(Cc2nccc3cc(OC)c(OC)cc23)cc1OC`, the Potency was 16.6 µM (active). With `CC1(C)CCC(CN2CCN(c3ccc(C(=O)NS(=O)(=O)c4ccc(NCC5CCOCC5)c([N+](=O)[O-])c4)c(Oc4cnc5[nH]ccc5c4)c3)CC2)=C(c2ccc(Cl)cc2)C1` the Potency was 20.9 µM (active). For `NS(=O)(=O)c1cccc2c1C(=O)c1cccc(O)c1C2=O`, the Potency was 0.264 µM (active). In the case of `CC(C)n1nc(-c2ccc3oc(N)nc3c2)c2c(N)ncnc21`, the Potency is reported as 0.0074 µM (active). With `CCS(=O)(=O)N1CC(CC#N)(n2cc(-c3ncnc4[nH]ccc34)cn2)C1` the Potency was 11.8 µM (active). For `Cc1[nH]c(C=C2C(=O)Nc3ccc(S(=O)(=O)Cc4c(Cl)cccc4Cl)cc32)c(C)c1C(=O)N1CCC[C@H]1CN1CCCC1`, the Potency was 23.5 µM (active). With `O=C(O)C(O)Cc1ccc(O)c(O)c1` (stereo not given) the Potency was 23.5 µM (active). With `COc1cc2ncnc(Nc3ccc(F)c(Cl)c3)c2cc1OCCCN1CCOCC1` the Potency was 42.9 µM (active). In the case of `CC[C@@H]1C=C(C)C[C@H](C)C[C@H](OC)[C@H]2O[C@@](O)(C(=O)C(=O)N3CCCC[C@@H]3C(=O)O[C@H](C(C)=C[C@@H]3CC[C@H](Cl)[C@H](OC)C3)[C@H](C)[C@@H](O)CC1=O)[C@H](C)C[C@H]2OC`, the Potency is reported as 20.9 µM (active). With `CC(=O)Oc1cc2c(s1)CCN(C(C(=O)C1CC1)c1ccccc1F)C2` (stereo not given) the Potency was 2.35 µM (active). With `Cc1ccc(C(C)(O)c2nc3ccccc3s2)c(C)c1` (stereo not given) the “viability, % of DMSO” value was 130%. With `O=C(NCc1ccccc1)c1csc(Nc2ccncn2)n1` the Potency was 16.6 µM (active). In the case of `Cc1ccc(C(=O)Nc2cccc(C(F)(F)F)c2)cc1Nc1nc(-c2cccnc2)nc2c1cnn2C`, the Potency is reported as 18.7 µM (active). In the case of `CNC(=O)c1ccc2cc(C3(O)CCn4cncc43)ccc2c1` (stereo not given), the “viability, % of DMSO” value is reported as 134%. With `O=C(O)[C@H]1O[C@H](Oc2cc3oc(-c4ccccc4)cc(=O)c3c(O)c2O)[C@H](O)[C@@H](O)[C@H]1O` the Potency was 13.2 µM (active). For `CC(C)C[C@H](CC(=O)O)C(=O)N[C@@H](Cc1c[nH]c2ccccc12)C(=O)N[C@@H](C)c1ccccc1`, the “viability, % of DMSO” value was 138%. With `CO[C@@H](C(=O)N1Cc2[nH]nc(NC(=O)c3ccc(N4CCN(C)CC4)cc3)c2C1)c1ccccc1` the Potency was 23.5 µM (active).
